From PubChem BioAssay (NCI)
The panel holds about 83,000 compounds, 20% with a hit somewhere; the sample as a whole holds those more often.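 The endpoint reported here, percent growth, reads 100 for growth as untreated, 0 for no net growth and -100 for all cells dead.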 A number with no mark means an inactive call. Calls of active or inactive are those of the source. The calls were made as follows: active = growth percent below 10; inactive = the rest.

How the values were obtained:
Test in all cases: NCI-60 one-dose screen, 48 h (100 = growth as untreated, 0 = no growth, -100 = all killed)
Settings in all cases: 10 µM unless noted
HCT-15 colon = tested on: HCT-15 colon
HT29 colon = tested on: HT29 colon
SNB-75 CNS = tested on: SNB-75 CNS
SNB-19 CNS = tested on: SNB-19 CNS
U251 CNS = tested on: U251 CNS
PC-3 prostate = tested on: PC-3 prostate
SK-MEL-5 melanoma = tested on: SK-MEL-5 melanoma
UACC-62 melanoma = tested on: UACC-62 melanoma
LOX IMVI melanoma = tested on: LOX IMVI melanoma
SK-MEL-28 melanoma = tested on: SK-MEL-28 melanoma

SMILES | growth (HCT-15 colon) | growth (HT29 colon) | growth (SNB-75 CNS) | growth (SNB-19 CNS) | growth (U251 CNS) | growth (PC-3 prostate) | growth (SK-MEL-5 melanoma) | growth (UACC-62 melanoma) | growth (LOX IMVI melanoma) | growth (SK-MEL-28 melanoma)
O=C1c2ccccc2NC(n2sc3ccccc3c2=O)N1c1ccccc1 (stereo not given) | 91.5% | 90.6% | 94% | 101% | 104% | 92.9% | 105% | 93.3% | 87.9% | 116%
CN(C)CCCNc1nc2ccccc2c2c(=O)c3cc(F)ccc3sc12 | 17.7% | 4.32% (active) | 65.6% | 68.4% | 28.5% | 50.2% | 72.6% | -53.8% (active) | -95% (active) | -42.4% (active)
O=C(Nn1c(NCC(=O)N2c3ccccc3Sc3ccccc32)nnc1-c1ccc(O)cc1)c1ccccc1 | 98% | 103% | 102% | 107% | 103% | 90.7% | 107% | 98.9% | 90.8% | 115%
CC(=O)CC(c1cccs1)c1c(-c2ccccc2)[nH]c2ccccc12 (stereo not given) | 80.7% | 98.2% | 40.7% | 96% | 93.8% | 77.3% | 95.3% | 77.9% | 81.7% | 102%
O=C(N/N=C/c1c(Cl)cccc1Cl)c1ccc(C(F)(F)F)nc1Nc1cccc(C(F)(F)F)c1 | -13.5% (active) | 15.6% | 48.8% | 19.6% | 2.92% (active) | 7.85% (active) | 7.65% (active) | -3.04% (active) | 3.01% (active) | 36.6%
O=c1cc(SCc2ccccc2)nc[nH]1 | 105% | 109% | 93.7% | 107% | 107% | 97.7% | 113% | 108% | 107% | 133%
COC(=O)CCC/C=C\C[C@H]1C=CC(=O)/C1=C/C[C@@H](O)CCc1cccc(C(F)(F)F)c1 | -5.76% (active) | -30.6% (active) | 97.9% | 4.49% (active) | -84.3% (active) | -39% (active) | -83.3% (active) | -60% (active) | -64.2% (active) | -45.9% (active)
O=c1c2cc(F)ccc2sc2c(N3CCCCC3)nc3ccccc3c12 | 103% | 98% | 90.2% | 101% | 94.1% | 98.1% | 97.8% | 96.1% | 97.1% | 109%
O=C(/C=C/c1sc(Cl)nc1Cl)c1ccc(Br)cc1 | 32.4% | 91.2% | 95% | 90.6% | 60.1% | 95.5% | 89.2% | 95.3% | 5.31% (active) | 100%
CCc1ccccc1-n1c(N)c(C#N)c(-c2ccc(Cl)cc2)c(C#N)c1=O | 108% | 102% | 90.5% | 111% | 119% | 80.6% | 106% | 98.6% | 100% | 113%
CCCCCCCCCCCCCCCCCC1OCC(COC(=O)O[C@]2(CC)C(=O)OCc3c2cc2n(c3=O)Cc3cc4ccccc4nc3-2)O1 (stereo not given in full) | 83.5% | 79.6% | 79.6% | 57.6% | 56.5% | 77.8% | 84.6% | 31.6% | 59.7% | 111%
COc1cccc(-c2nc(-c3ccc(NC(=O)C(C)C)cc3)[nH]c2-c2ccnc(Br)c2)c1 | 7.17% (active) | 23% | 10.5% | 44.6% | 32% | 18.7% | 6.14% (active) | 37.1% | 15.2% | 47%
Cc1cccc2c(=O)c3c(sc12)c(NCc1ccccc1)nc1ccccc13 | 64.3% | 83.4% | 96.1% | 107% | 101% | 89.1% | 94.5% | 74.3% | 93.6% | 116%
O=C(N=c1oc2ccccc2cc1-c1cc2ccccc2[nH]1)Nc1ccc(Cl)cc1 | 107% | 99.8% | 78.3% | 97.3% | 104% | 86.8% | 99.6% | 83% | 94.2% | 100%
CCC(=O)Nc1ccc(-c2nc(-c3cccc(OC)c3)c(-c3ccnc(Br)c3)[nH]2)cc1 | 21.5% | 54.7% | 15.9% | 67.8% | 53.4% | 39.4% | 47.8% | 48.8% | 43.3% | 66%
Cc1nc2ccccc2n1CC1C(=O)NC(=O)NC1=O | 106% | 107% | 94.1% | 98.5% | 99.4% | 103% | 100% | 103% | 100% | 108%
c1cc(NCCc2ccncc2)nc(-n2cnc3ccccc32)c1 | 90.1% | 92.7% | 112% | 99.9% | 82.2% | 83% | 93.7% | 91.2% | 79.4% | 109%
Cc1cc(N2CCCC2)nc(N(CCCNc2ccnc3cc(Cl)ccc23)Cc2ccccn2)n1 | 32.3% | 11.2% | 77.4% | 65.9% | 55.3% | 52% | 50.9% | 79.8% | 32.3% | 69.8%
COc1ccc(-c2cnc3ccccc3n2)cc1 | 99.9% | 118% | 72.4% | 93.6% | 86.3% | 98% | 101% | 91.6% | 101% | 104%
COc1ccc2[nH]c(-c3ccccc3)c(/C=C(\C#N)S(=O)(=O)c3ccccc3)c2c1 | 39.3% | 21% | 48.1% | 63.2% | 39% | 49.6% | 14.9% | 42.1% | 61.2% | 53.4%
COc1cc(C(=O)/C=C/c2sc(Cl)nc2Cl)cc(OC)c1OC | -57.2% (active) | 25.1% | 73.1% | 77.6% | 6.7% (active) | 50.8% | 88.7% | 85.1% | -86.5% (active) | 18.5%
COc1cccc(Cc2nn3cc(-c4ccccc4)nc3s2)c1 | 76.9% | 54.6% | 99.7% | 102% | 99.1% | 96.5% | 93.9% | 91.1% | 51.5% | 113%
COc1cc(C(=O)/C=C/c2ccc(OCCCCCC[P+](c3ccccc3)(c3ccccc3)c3ccccc3)cc2)cc(OC)c1OC | -54.7% (active) | -14.1% (active) | -11.1% (active) | -73.3% (active) | -100% (active) | -54.9% (active) | -100% (active) | -80.3% (active) | -100% (active) | -60.4% (active)
CCCCn1c(=O)c(-c2cc(-c3ccc(Cl)cc3)nc(-c3ccc(Cl)cc3)c2)cc2cc(C)ccc21 | 101% | 101% | 98.5% | 98.8% | 106% | 97.2% | 104% | 89.7% | 98.5% | 107%
COc1ccc(-c2[nH]ncc2-c2cc3c(c(OC)c2)OCC(=O)N3)cc1 | 23.7% | 37.2% | -20.2% (active) | 24.7% | 11.3% | 17.6% | 11.9% | 25.3% | 41.7% | 57.6%
